Results on 106 variants are retold here after the emibetuzumab library of Makowski et al. (2022).

The list shows a part of the results. The true hit rate is not given.

The labels stand for the following.
B1: VH:VL chains; a variant is named by its letters at X, in order (parent)
chain 1: QVQLVQSGAEVKKPGASVKVSCKASGYTFTDYXMHWVRQAPGQGLEWMGXVNPNXXXTTYNQKFEGRVTMTTDTSTSTAYMELRSLRSDDTAVYYCARXNXLDXWGQGTTVTVSS
chain 2: DIQMTQSPSSLSASVGDRVTITCSVSSSVSSIYLHWYQQKPGKAPKLLIYSTSNLASGVPSRFSGSGSGTDFTLTISSLQPEDFATYYCQVYSGYPLTFGGGTKVEIK

Variants of B1 are the subject of this assay. The assay can be described thus: yeast display scFab, FACS + sequencing. As to conditions: with MET. In a few lines: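 Two magnetic rounds on Protein A beads coated with HGFR-Fc, followed by FACS, were used to enrich a yeast surface scFab library mutated in the heavy-chain CDRs. FACS gated the top 50% antigen-positive cells after 3 h labelling at room temperature with 1 nM HGFR-Fc and anti-Myc in PBSB plus 1% milk. Binding to the antigen was scored positive when a sequence occurred in both antigen-positive samples from deep sequencing and negative when it occurred only in the input.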
Take VKGASDVV: the antigen binding call is recorded as “no binding”.

In the case of DTGGGAGA, the antigen binding call is reported as “no binding”.

In the case of YRGKGYAA, the antigen binding call was “binds”.

For the variant VRGRGFAA, the antigen binding call is given as “no binding”.

For the variant VRGTGYAS, the antigen binding call is “no binding”.

On to YRGRGYAA, for which the antigen binding call is “binds”.

YKGRGYAA: the antigen binding call is “binds”.

VRGRGYAA: the antigen binding call is “binds”.

Regarding YKGRGYVA, the antigen binding call is recorded as “no binding”.

VTTRAASV: the antigen binding call is given as “no binding”.

For SREEGFSV, the antigen binding call was “no binding”.

On to VTGRGDLA, for which the antigen binding call was “no binding”.

Consider YGGRGAVA, for which the antigen binding call is given as “binds”.

Consider YEGRGDVA, for which the antigen binding call is reported as “no binding”.

As to YGGGGAVA, the antigen binding call is “no binding”.

Consider VRGRGDLA, for which the antigen binding call was “binds”.

As for VRAGGDLA, the antigen binding call is “no binding”.

For the variant YRAGGYAA, the antigen binding call is reported as “binds”.

In the case of YRGRGVAA, the antigen binding call is listed as “binds”.

Turning to SETKGDVY, the antigen binding call was “no binding”.

Regarding DREEGFSV, the antigen binding call is listed as “no binding”.

As for AAGGDYVF, the antigen binding call was “no binding”.

In the case of VTEGDAGD, the antigen binding call is given as “no binding”.

As to YRRRGSWS, the antigen binding call is on record as “binds”.

For the variant YRRRGAWS, the antigen binding call is listed as “binds”.

In the case of YERRGSWS, the antigen binding call is listed as “no binding”.

For YRRRGYSS, the antigen binding call is recorded as “binds”.

Consider VERRGSWS, for which the antigen binding call was “no binding”.

As for YAKADYSS, the antigen binding call is “no binding”.

On to YRRGGAWS, for which the antigen binding call is “binds”.

Turning to VTRGDVWV, the antigen binding call is given as “no binding”.

Take VTGTGDVV: the antigen binding call is given as “no binding”.

SEGTGAGV: the antigen binding call is on record as “no binding”.

Regarding YRRRGSLS, the antigen binding call is “binds”.

As for SKTKSDGS, the antigen binding call is “no binding”.

With YRRRGAAS, the antigen binding call is “binds”.

Consider SKRRGSLS, for which the antigen binding call was “binds”.

Regarding SKERGDLV, the antigen binding call is “no binding”.

With YRRRGSSS, the antigen binding call is “binds”.

For the variant VETEGAGA, the antigen binding call is “no binding”.

In the case of SREAADGV, the antigen binding call is recorded as “no binding”.

As for AETTDSWV, the antigen binding call is “no binding”.

Turning to FGATSVSF, the antigen binding call is “no binding”.

Regarding SARTDFWF, the antigen binding call was “no binding”.

In the case of ARAETDVY, the antigen binding call is recorded as “no binding”.

As for YRRRGALS, the antigen binding call is “binds”.

For YRRRGSAS, the antigen binding call is “binds”.

For DARGGSSS, the antigen binding call is recorded as “no binding”.

Consider YRRRSSSS, for which the antigen binding call was “binds”.

Turning to YRRRGSVS, the antigen binding call was “binds”.

For VTEENDGY, the antigen binding call is recorded as “no binding”.

Turning to FAEGDDVY, the antigen binding call is “no binding”.

ATTKSDVA: the antigen binding call is listed as “no binding”.

Regarding YARETDGA, the antigen binding call is given as “no binding”.

For the variant DAGAADGA, the antigen binding call is “no binding”.

As to YRRRGASS, the antigen binding call is on record as “binds”.

On to YRRRGSGS, for which the antigen binding call is “binds”.

DAEATDVA: the antigen binding call was “no binding”.

As for YRAKGSGD, the antigen binding call is on record as “binds”.

Take YKEKGAVD: the antigen binding call is “no binding”.

Consider YRAKGAGD, for which the antigen binding call was “binds”.

VAEKGAGD: the antigen binding call is listed as “no binding”.

On to YRAGTSGD, for which the antigen binding call is “binds”.

In the case of YREKGAGD, the antigen binding call is “binds”.

For DGGEGVVY, the antigen binding call was “no binding”.

On to AKRGAFAD, for which the antigen binding call is listed as “no binding”.

Consider VGGKNSVD, for which the antigen binding call was “no binding”.

On to VKGRADAD, for which the antigen binding call is recorded as “no binding”.

With YRAGASGD, the antigen binding call is recorded as “binds”.

Take YAAGASVD: the antigen binding call was “no binding”.

With YRAGSSGD, the antigen binding call is “binds”.

Turning to YRRKGAGD, the antigen binding call is “binds”.

For VKEADDVA, the antigen binding call is “no binding”.

With YREGGSLD, the antigen binding call is given as “binds”.

On to YRERSSLD, for which the antigen binding call was “binds”.

In the case of VTEGGSVD, the antigen binding call is on record as “no binding”.

For the variant YREGGSVD, the antigen binding call is given as “binds”.

YRGRTSLD: the antigen binding call is given as “binds”.

With DAEGGSLD, the antigen binding call is recorded as “no binding”.

Take VTTKSDVF: the antigen binding call is given as “no binding”.

For AETKGDVY, the antigen binding call is “no binding”.

On to SAGEGDGV, for which the antigen binding call was “no binding”.

On to VKEKGAWS, for which the antigen binding call is reported as “no binding”.

For AAKRGSWV, the antigen binding call is reported as “no binding”.

Take YKRGAAWS: the antigen binding call was “binds”.

Regarding AERRGSWS, the antigen binding call is “no binding”.

For FKTEGFVS, the antigen binding call was “no binding”.

On to YARGADGS, for which the antigen binding call was “no binding”.

In the case of VKEKGAWV, the antigen binding call is given as “no binding”.

Consider VKKRGAWS, for which the antigen binding call is “binds”.

As to FKKRGAWS, the antigen binding call is reported as “binds”.

As to AKKRGAWS, the antigen binding call was “binds”.

In the case of FAKRGAWS, the antigen binding call is on record as “no binding”.

YKTRSAWS chain 1 M48I: the antigen binding call is on record as “no binding”.

Take DATGGDVF: the antigen binding call is listed as “no binding”.

Turning to YERTTDLS, the antigen binding call is “no binding”.

Turning to VGGTSDGD, the antigen binding call is recorded as “no binding”.

As for VTEEGDWV, the antigen binding call was “no binding”.

Consider ATKGAAVA, for which the antigen binding call is listed as “no binding”.

In the case of YEKGGAWS, the antigen binding call is on record as “no binding”.

As for YKKRGAWS, the antigen binding call is recorded as “binds”.

For VTTKSAGV, the antigen binding call is listed as “no binding”.

Consider DAEATSLV, for which the antigen binding call was “no binding”.

Consider YRRGSSAA, for which the antigen binding call is on record as “binds”.

For YRRGGSAA, the antigen binding call is given as “binds”.

For VTGEDDVD, the antigen binding call is “no binding”.
